# Screening results: PubChem, National Center for Advancing Translational Sciences (NCATS)
# USP1 inh – USP1/UAF1 (human) deubiquitinase inhibition; O94782; recombinant USP1/UAF1, Ub-Rhodamine cleavage fluorescence; Potency, µM (series often up to 57.1 µM), inactives show at the highest dose activity change, negative = inhibition, usual class: inhibitors; actives 0.23% (n = 390,000); further: potency means the concentration at half of the fitted maximal effect; nearly all actives have a fitted effect of over 60% in size
# Target sequence (O94782 whole entry, looked up): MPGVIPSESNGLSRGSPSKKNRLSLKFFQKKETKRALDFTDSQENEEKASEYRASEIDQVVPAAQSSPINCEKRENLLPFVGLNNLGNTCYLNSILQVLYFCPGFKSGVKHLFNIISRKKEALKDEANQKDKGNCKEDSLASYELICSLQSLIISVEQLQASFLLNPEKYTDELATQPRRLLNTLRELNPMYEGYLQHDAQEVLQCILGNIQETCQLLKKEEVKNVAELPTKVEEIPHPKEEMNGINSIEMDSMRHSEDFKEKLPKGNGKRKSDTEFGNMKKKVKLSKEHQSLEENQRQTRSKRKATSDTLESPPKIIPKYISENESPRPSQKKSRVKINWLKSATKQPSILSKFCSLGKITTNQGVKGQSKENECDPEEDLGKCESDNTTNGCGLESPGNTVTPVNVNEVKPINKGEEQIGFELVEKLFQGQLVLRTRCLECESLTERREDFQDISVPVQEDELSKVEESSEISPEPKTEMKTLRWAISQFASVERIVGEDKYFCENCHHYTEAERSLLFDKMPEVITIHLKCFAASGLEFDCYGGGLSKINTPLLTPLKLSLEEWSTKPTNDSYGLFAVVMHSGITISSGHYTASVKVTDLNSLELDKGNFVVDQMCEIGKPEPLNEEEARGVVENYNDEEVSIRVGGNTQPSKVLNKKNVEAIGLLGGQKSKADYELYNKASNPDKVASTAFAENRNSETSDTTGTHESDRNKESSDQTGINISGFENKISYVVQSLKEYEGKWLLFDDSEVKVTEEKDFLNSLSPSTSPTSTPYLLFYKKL
#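 USP1/UAF1 complex (1 nM) preincubated 15 min at room temperature with compound, then Ub-Rho substrate (150 nM final) added. Kinetic fluorescence at 480/540 nm over 6 reads at 60 s intervals; 50 mM HEPES pH 7.8, 0.5 mM EDTA, 0.1 mg/ml BSA, 1 mM TCEP, 0.01% Tween-20.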
# Tau fluor counter – counter-screen for tau fibril formation inhibitors. actives 0.93% (n = 280,000). tau K18 P301L Alexa594 fluorescence, heparin fibrillization. Potency, µM (doses to about 57.7 µM), for inactives: top-dose activity change, negative = decrease; further: potency means the concentration at half of the fitted maximal effect; nearly all actives have a fitted effect of over 55% in size
#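 Human K18 P301L tau (15 uM unlabeled plus 0.24 uM Alexa 594-labeled, final) in 100 mM sodium acetate pH 7 was mixed with compound and 20 uM heparin and incubated 6 hr at 37 C.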
# FBPA coupling cs – coupling enzyme interference in Giardia aldolase counter-screen. coupling enzyme system counterscreen, AmpLite Red fluorescence. activity change, negative = inhibition, % at 58.2 µM, hits read low. actives 0.67% (n = 290,000). AID 2472; in the data active means activity change below about -30%
#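 Counterscreen lacking aldolase: glyceraldehyde-3-phosphate coupling-enzyme reagent preincubated 10 min at RT with compound (at 57.5 uM final), then substrate/coupling system with AmpLite Red added; fluorescence read at 525/598 nm after 20 min RT.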
# Tau fibril FP – inhibitors of human tau fibril formation; P10636; K18 P301L tau heparin fibrillization, Alexa594 FP, 6 h; Potency, µM (doses to about 57.7 µM), for inactives: at the top dose activity, negative = inhibition, most hits filed as inhibitors; actives 0.39% (n = 280,000); AID 1468; further: potency means the concentration at half of the fitted maximal effect; nearly all actives have a fitted effect of over 55% in size
#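 Recombinant K18 P301L […], labeled with Alexa 594 at 0.24 uM over 15 uM unlabeled; heparin inducer 20 uM final; 37 C, 6 hr; FP endpoint.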
# Tau ThT inhib – inhibitors of human tau fibril formation, thioflavin T binding; recombinant tau K18 P301L (four-repeat tau fragment), heparin-induced fibrillization, ThT fluorescence; P10636; actives 2.1% (n = 270,000); AID 1460; Potency, µM (titrated, usually from 57.4 µM), for the others: top-dose activity, negative = inhibition, most hits filed as inhibitors; further: potency means the concentration at half of the fitted maximal effect; nearly all actives have a fitted effect of over 55% in size
#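 In this qHTS, human K18 P301L tau is incubated with compound and heparin for 6 hr at 37 C, and Thioflavin T fluorescence then reports fibril load.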
# Starred values were filed as active, the others as inactive; ? = inconclusive; · = no result shown; ! = a repeat was not active; [ ] = another dose, or the depositor's remark. Rows were chosen to be rich in hits. Some 2.3% of all compounds tested hit in one or more screens of this group. Unless noted, the call rests on the fitted dose curve; in most records, active means well fitted curve in the direction sought with a large enough effect; inconclusive means small, poorly fitted or top-dose-only effect, or another doubt; inactive means no such curve, though single readings can be large; an effect the other way counts as inactive or inconclusive. On the % scale 0 is the no-effect control and ±100 the full control effect.
SMILES,USP1 inh,Tau fluor counter,FBPA coupling cs,Tau fibril FP,Tau ThT inhib
O=C(N/N=C/c1ccccc1C(=O)O)c1cccc(S(=O)(=O)Nc2cc(Cl)ccc2Cl)c1,-11%,1%,17,3%,-2%
CCc1nc2ccc(C(=O)NCCc3ccc(OC)c(OC)c3)cc2nc1CC,-10%,-16%,0,-7%,?
COc1ccc(NC(=S)NCCN2CCC(C)CC2)cc1Cl,-9%,-6%,-47*,-2%,-4%
CC1CCc2c(sc(Nc3nc4c(F)cccc4s3)c2C(N)=O)C1 (configuration not stated),-9%,16µM*[quencher],4,7%,?
CCOC(=O)CN1C(=O)S/C(=C/c2ccc(N3CCCCC3)o2)C1=O,?,-6%,-22,0%,?
O=C(/C=C/c1ccco1)Nc1sc2c(c1C(=O)O)CCC2,0%,-25%,-14,-4%,?
COc1cc(-c2oc3ccc(C)cc3c(=O)c2O)cc(OC)c1OC,-19%,-28%,·,-7%,?
O=C(Nc1cccc(C(F)(F)F)c1)c1ccc2nc(-c3ccco3)c(-c3ccco3)nc2c1,28µM*,16µM*[quencher],-39*,?,14µM*
COc1cc2c(C#N)c(N3CCCCC3)nc(N)c2c(N)n1,?,?,-52*,9%,?
COc1ccc(/C=N/n2c(N)c(S(=O)(=O)c3cccs3)c3nc4ccccc4nc32)cc1OC,-16%,-30%,1,?,5%
COc1cccc(/C=N/Nc2ccc([N+](=O)[O-])cc2)c1O,-9%,·,-5,·,·
COc1ccc(NC(=O)c2cc3c(Cl)nc4ccccc4c3s2)cc1OC,-12%,4.5µM*[quencher],3,7%,?
O=[N+]([O-])c1cccc(/C=N/n2cnnc2)c1O,-19%,-5%,0,-12%,16µM*
COc1ccc(N/N=C(/C(N)=O)C2=NC(C)(C)Cc3ccccc32)cc1,-22%,?,0,15%,7.9µM*
c1ccc2c(Cc3c[nH]c4ccccc34)c[nH]c2c1,·,16µM*![quencher],-2,?,?
COC(=O)c1ccc(N2CCc3ccccc32)c([N+](=O)[O-])c1,-24%,·,-2,·,·
O=c1c2cc3c(cc2nc2sc(Nc4ccc(F)cc4F)nn12)OCO3,-13%,-8%,·,10%,?
CO[C@@H]1c2cc(F)ccc2/C(=C\CCOC(=O)C/C=C/c2ccccc2)[C@H]1C,·,-17%,4,?,?
COc1ccc(-c2ccc(/C=N/NC(=O)c3cccnc3)o2)c([N+](=O)[O-])c1,-6%,-25%,3,?,2.8µM*
Cc1ccc(NC(=O)c2ccc(-n3cccn3)c([N+](=O)[O-])c2)cc1,-4%,-19%,-12,-4%,?
O=C(N/N=C/c1ccc([N+](=O)[O-])cc1)c1ccc(COc2ccccc2-c2ccccc2)cc1,-5%,13µM*[quencher],0,3%,?
CCCCN(CCCC)S(=O)(=O)c1ccc(C(=O)Nc2sc3c(c2C(N)=O)CCN(CC)C3)cc1,?,?,·,-11%,-15%
C=CCN1C=CC(=CC=C(C#N)C#N)C=C1,-19%,-2%,-1,3%,?
CN(CC(=O)Nc1ccc(Cl)c(Cl)c1)C(=O)C1CCCC1,-14%,·,·,·,·
Nc1ccc2ncccc2c1N,?,?,-40*,?,25µM*
SMILES,USP1 inh,Tau fluor counter,FBPA coupling cs,Tau fibril FP,Tau ThT inhib
CCCNC(=O)Cn1sc2nc(C)cc(C)c2c1=O,-4%,-23%,5,16µM*,·
Cc1cc(C)nc(NC(=O)c2cccs2)c1,-9%,·,2,·,·
CN(C)c1ccc(/C=C/C=C2/SC(=S)N(c3ccccc3)C2=O)cc1,-2%,0.71µM*[fluorescent],-9,-6%,2.5µM*
O=C(Nc1ccccc1O)c1ccccc1O,-8%,-11%,0,7%,-16%
Oc1ccc(Nc2nc(-c3ccc(Cl)cc3)nc3ccccc23)cc1,-36%,4µM*[quencher],·,?,13µM*
Nc1ccc2c(c1)C(=O)C(=O)c1ccccc1-2,1.3µM*,-4%,0,4%,-2%
S=C(NCCc1ccccc1)Nc1ccc(Cl)cc1,-20%,?,2,?,-6%
CCN(c1ccc(OC)cc1)S(=O)(=O)c1ccc2[nH]c3c(c2c1)CCCCC3,-12%,10µM*[quencher],·,1%,-7%
COc1ccc(-c2cc(-c3ccc(OC)c(OC)c3)n[nH]2)c(O)c1,-12%,16µM*[quencher],-3,2%,-9%
S=C(NCc1ccc2c(c1)OCO2)Nc1ccc(-c2nc3ccccc3[nH]2)cc1,-11%,13µM*[quencher],0,?,?
COc1ccc(Cl)cc1NC(=O)c1c(NCc2cccs2)sc2c1CCCC2,-12%,?,·,-4%,?
Nc1ccc2nc[nH]c2c1,?,-9%,-41*,-1%,?
COc1ccc(CCNC(=O)c2c(C)oc3ncn(CC(C)C)c(=O)c23)c(OC)c1,-27%,-20%,·,-4%,?
CCCCCOc1ccc(CSCCNC(=S)Nc2ccccc2)cc1,-8%,?,1,13µM*,-13%
O=C(O)c1ccc(N/N=C/c2ccnc3ccccc23)cc1,-21%,?,2,6%,5µM*
COc1ccc(N2CCN(CCCNC(=O)c3cc(Nc4ccc(OC)cc4OC)nc4ccccc34)CC2)cc1,-25%,16µM*[quencher],·,11%,18µM*
CC1(C(=O)O)NCCc2cc(O)c(O)cc21 (configuration not stated),·,-16%,·,?,20µM*
CC(C)(C)OC(=O)NCCCCCNC(=O)c1nc[nH]c1C(=O)NCCCCCNC(=O)OC(C)(C)C,4%,·,·,·,·
Cc1ccc(Nc2c([N+](=O)[O-])ccc3c2=NC2(CCCCC2)N=3)cc1,-23%,?,-19,-11%,16µM*
CCOc1ccccc1NC(=O)COC(=O)C1CCC(=O)N1 (configuration not stated),0%,·,·,·,·
CCc1ccc(NC(=O)C(C)OC(=O)c2cccc(S(=O)(=O)N3CCc4ccccc4C3)c2)cc1 (configuration not stated),-10%,1%,-45*,-5%,9%
CCOc1cc(C(=O)Nc2ccc3nc(N4CCN(C)CC4)cc(C)c3c2)cc(OCC)c1OCC,-6%,?,·,?,?
Cc1cc(C)cc(N2C(=O)CSC23C(=O)N(Cc2c(F)cccc2Cl)c2ccccc23)c1 (configuration not stated),-19%,-10%,·,-7%,-4%
CCn1nnc2cc(C(=O)Nc3ccc(Cl)cc3C)ccc21,-22%,-1%,·,-2%,-9%
